Among the data in PubChem BioAssay (NCATS) are viability and Potency values, retold here.

The viability is a read-out of living cells in per cent, often relative to untreated cells.

Experiment [1] in a line: BET inhibitor-based combinations targeting novel dependencies in MECOM-rearranged (r) AML: SET-2 cell line (AID 2202231).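 For viability: plate controls were DMSO treated cells for no effect and wells without cells for full effect.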 Note: nearly all actives have a fitted effect of over 35% in size. The settings on record: SET-2 AML cells viability, CellTiter-Glo luminescence, 48 h; viability: hits give low values, concentration not given here. In outline:
(§1)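 Luminescent ATP readout (CellTiter-Glo) after 48 hr drug exposure gives viability. Curves span 11 concentrations and are normalized to DMSO and empty wells. Activity is reported as area under the curve and its Z-transform within each cell line.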
Background: In ATP-based viability assays light output follows the ATP content of the culture.

A short description of experiment [2]: BET inhibitor-based combinations targeting novel dependencies in MECOM-rearranged (r) AML: OCI-AML3 cell line (AID 2202232). Note: nearly all actives have a fitted effect of over 35% in size. The settings on record: CellTiter-Glo luminescence, 48 h; Potency: OCI-AML3 viability; series mostly up to 46 µM. An outline of the steps: as §1
Experiment [3] can be described thus: BET inhibitor-based combinations targeting novel dependencies in MECOM-rearranged (r) AML: MV-4-11 cell line (AID 2202233). Note: nearly all actives have a fitted effect of over 45% in size. The settings on record: MV-4-11 AML viability, CellTiter-Glo luminescence, 48 h; series mostly up to 46 µM. In outline:
(§2)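 Luminescent ATP readout (CellTiter-Glo, 15 min at room temperature) after 48 hr drug exposure gave viability. Dose-response curves, normalized to DMSO and empty-well controls, were summarized as area under the curve and its mean-centred Z-score.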

The nature of experiment [4]: BET inhibitor-based combinations targeting novel dependencies in MECOM-rearranged (r) AML: HNT-34 cell line (AID 2202234). Note: nearly all actives have a fitted effect of over 35% in size. To be noted: HNT-34 AML viability, CellTiter-Glo luminescence, 48 h; series mostly up to 46 µM. An outline of the steps: as §2
Experiment [5] can be described thus: BET inhibitor-based combinations targeting novel dependencies in MECOM-rearranged (r) AML: UCSD-AML1 cell line (AID 2202235). Note: nearly all actives have a fitted effect of over 40% in size. To be noted: UCSD-AML1 AML cells viability, CellTiter-Glo, 48 h; series mostly up to 46 µM. In outline:
as §2

Experiment [6] in a line: BET inhibitor-based combinations targeting novel dependencies in MECOM-rearranged (r) AML: AML-191 cell line (AID 2202236; note: nearly all actives have a fitted effect of over 35% in size). To be noted: AML-191 viability, CellTiter-Glo luminescence, 48 h; series mostly up to 46 µM. An outline of the steps:
as §1

Experiment [7] is described as follows: BET inhibitor-based combinations targeting novel dependencies in MECOM-rearranged (r) AML: AML-194 cell line (AID 2202237; note: nearly all actives have a fitted effect of over 40% in size). To be noted: AML-194 (MECOM-r AML) viability, CellTiter-Glo, 48 h; series mostly up to 46 µM. An outline of the steps:
as §1

Results filed as inconclusive are left out. Unmarked numbers belong to inactive results. The source made the active and inactive calls. Calls come from the whole dose curve; as a rule, active = well fitted curve in the direction sought with a large enough effect; inconclusive = small, poorly fitted or top-dose-only effect, or another doubt; inactive = no such curve, though single readings can be large; an effect the other way counts as inactive or inconclusive.
Potency is the fitted concentration of half-maximal effect.

Regarding `CC(=O)N[C@H]1[C@H](O[C@@H]2c3ccc(c(Cl)c3)Oc3cc4cc(c3O[C@@H]3O[C@H](CO)[C@@H](O)[C@H](O)[C@H]3NC(=O)CCCCCCCC(C)C)Oc3ccc(cc3Cl)C[C@H]3NC(=O)[C@H](N)c5ccc(O)c(c5)Oc5cc(O)cc(c5)[C@H](NC3=O)C(=O)N[C@H]4C(=O)N[C@H]3C(=O)N[C@@H]2C(=O)N[C@@H](C(=O)O)c2cc(O)cc(O[C@H]4O[C@H](CO)[C@@H](O)[C@H](O)[C@@H]4O)c2-c2cc3ccc2O)O[C@H](CO)[C@@H](O)[C@@H]1O`, in experiment [1], the viability was 113%. Besides, the Potency entry in experiment [2], in experiment [3], in experiment [4], in experiment [5], in experiment [6] and in experiment [7] was “inactive” throughout.
`COc1cc([C@@H]2c3cc4c(cc3[C@@H](O[C@@H]3O[C@@H]5CO[C@@H](C)O[C@@H]5[C@H](O)[C@@H]3O)[C@H]3COC(=O)[C@H]23)OCO4)cc(OC)c1O`: the Potency in experiment [1] was 5.25 µM (active); in experiment [2] it was 0.934 µM (active); in experiment [3] it was 0.166 µM (active); in experiment [4], 1.48 µM (active); in experiment [5], 0.833 µM (active); in experiment [6] it was 1.32 µM (active). Also, the Potency in experiment [7] is 2.09 µM (active).
Take `C[C@H](NC(=O)/C(C#N)=C/c1cccc(Br)n1)c1ccccc1`: the Potency is 7.42 µM (active) in experiment [1]; 4.68 µM (active) in experiment [2]; 4.17 µM (active) in experiment [3]; 4.17 µM (active) in experiment [4]; 3.72 µM (active) in experiment [5]; 4.68 µM (active) in experiment [6]. For the same compound, the Potency in experiment [7] was 9.34 µM (active).
As to `COC(=O)Nc1nc2ccc(C(=O)c3ccccc3)cc2[nH]1`, the Potency in experiment [1] was 0.833 µM (active); in experiment [2], 0.59 µM (active); in experiment [3], 0.525 µM (active); in experiment [4], 0.263 µM (active); in experiment [5] it was 0.296 µM (active); in experiment [6], 0.263 µM (active). Moreover, the Potency in experiment [7] is 0.332 µM (active).
